PMC5540273 (PLoS ONE, 2017)

Assays:
Details in all cases: concentration: 1 μM, replicates: in singlicate; n = 1
[1] = test system: PIP5K1A
[2] = test system: PIP5K1C
[3] = test system: PIP5K2B
[4] = test system: T1, PIP5K2C
T1 construct: gene PIP4K2C

[5] = test system: T2, PKAC-alpha
T2 construct: gene PRKACA

[6] = test system: T3, PKAC-beta
T3 construct: gene PRKACB

[7] = test system: PKMYT1
[8] = test system: PKN1
[9] = test system: PKN2
[10] = test system: PLK1
[11] = test system: PLK2
[12] = test system: PLK3
[13] = test system: PLK4
[14] = test system: PRKCD
[15] = test system: PRKCE
[16] = test system: PRKCH
[17] = test system: PRKCI
[18] = test system: PRKCQ
[19] = test system: PRKD1
[20] = test system: PRKD2
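Note: KINOMEscan kinase panel screen.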

Row | SMILES | %Inh [1] | %Inh [2] | %Inh [3] | %Inh [4] | %Inh [5] | %Inh [6] | %Inh [7] | %Inh [8] | %Inh [9] | %Inh [10] | %Inh [11] | %Inh [12] | %Inh [13] | %Inh [14] | %Inh [15] | %Inh [16] | %Inh [17] | %Inh [18] | %Inh [19] | %Inh [20]
1 | Nc1ncc(-c2ccc3nccc(-c4ccncc4)c3c2)cc1S(=O)(=O)N1CCCCC1 [GSK1693850] | 0% | 40% | 0% | 62% | 1% | 0% | 0% | 9% | 0% | 76% | 30% | 27% | 0% | 15% | 31% | 36% | 9% | 0% | 0% | 4%
2 | Cc1cc(-c2ccnc(Nc3cccc(C#N)c3)n2)cc(C)c1O [GSK1440913] | 11% | 70% | 61% | 94.9% | 3% | 0% | 6% | 0% | 14% | 0% | 0% | 0% | 15% | 0% | 6% | 5% | 5% | 12% | 0% | 0%
3 | Cl.O=C(Nc1ccc(Oc2ccc3[nH]c(NC(=O)c4ccco4)nc3c2)cc1)Nc1cc(C(F)(F)F)ccc1F [GW683134] | 0% | 10% | 0% | 0% | 0% | 8% | 0% | 7% | 0% | 0% | 0% | 0% | 0% | 4% | 0% | 0% | 0% | 9% | 0% | 0%
4 | Cc1ccc(NC(=O)c2ccnc(N3CCCCC3)c2)cc1-c1ccc(C(=O)NCC2CC2)cc1 [GW775610] | 0% | 5% | 0% | 14% | 0% | 10% | 8% | 0% | 0% | 0% | 0% | 0% | 24% | 9% | 9% | 0% | 6% | 2% | 0% | 0%
5 | N#CC1(c2cccc(C(=O)Nc3cccc(Oc4ccc5nc(NC(=O)C6CC6)sc5n4)c3)c2)CC1 | 3% | 59% | 0% | 23% | 34% | 0% | 0% | 0% | 0% | 13% | 5% | 21% | 0% | 5% | 9% | 0% | 18% | 40% | 40% | 0%
6 | CC(=O)Nc1cn2nc(Oc3cccc(NC(=O)c4cccc(C(F)(F)F)c4)c3)ccc2n1 | 11% | 5% | 0% | 32% | 8% | 52% | 0% | 0% | 23% | 0% | 0% | 0% | 0% | 0% | 0% | 0% | 0% | 0% | 18% | 17%
7 | Cl.N#CCc1ccc(Nc2nccc(Nc3ccc(Oc4ccccc4)cc3)n2)cc1 [GW639905] | 26% | 34% | 20% | 78% | 0% | 0% | 0% | 39% | 0% | 0% | 0% | 0% | 1% | 0% | 6% | 0% | 4% | 0% | 0% | 0%
8 | O=C(Nc1n[nH]c2nc(-c3ccccc3)ccc12)C1CC1 [SB-708999] | 46% | 84% | 12% | 34% | 4% | 0% | 0% | 11% | 0% | 16% | 0% | 0% | 17% | 0% | 2% | 24% | 27% | 0% | 0% | 7%
9 | CN(C)c1ncnc2nc[nH]c12 [SKF-31736] | 0% | 0% | 0% | 10% | 0% | 0% | 4% | 0% | 1% | 12% | 20% | 30% | 1% | 0% | 3% | 0% | 0% | 0% | 0% | 0%
10 | CN(c1ccc(NC(=O)N2CCN(CCCN3CCOCC3)CC2)cc1)c1ccnc(Nc2ccc(CS(C)(=O)=O)cc2)n1.Cl [GW830899] | 0% | 26% | 32% | 55% | 0% | 29% | 25% | 0% | 0% | 3% | 0% | 0% | 39% | 23% | 0% | 0% | 43% | 0% | 0% | 0%
11 | CCNc1nccc(-c2c(-c3ccc(F)cc3)ncn2C2CCN(C)CC2)n1 | 0% | 0% | 0% | 0% | 20% | 0% | 0% | 0% | 0% | 0% | 0% | 0% | 0% | 6% | 31% | 0% | 0% | 0% | 40% | 0%
12 | CN(C)CCOc1ccc(-c2cc(-c3ccc(Cl)c(O)c3)c(-c3ccncc3)[nH]2)cc1.Cl.Cl [SB-684387] | 45% | 54% | 7% | 20% | 33% | 10% | 0% | 39% | 0% | 3% | 4% | 11% | 31% | 0% | 26% | 2% | 14% | 3% | 14% | 2%
13 | Fc1cc(Cl)ccc1Nc1ccnc2cc(-c3ccc(CN4CCOCC4)o3)ccc12 [GW560109] | 0% | 44% | 31% | 75% | 8% | 37% | 0% | 100% | 0% | 0% | 0% | 0% | 81% | 0% | 5% | 3% | 22% | 31% | 0% | 2%
14 | COc1cccc(-c2nc(-c3ccccc3)[nH]c2-c2ccncc2)c1 [SB-610250] | 0% | 38% | 39% | 8% | 0% | 0% | 0% | 0% | 0% | 0% | 0% | 0% | 0% | 0% | 7% | 0% | 25% | 0% | 14% | 0%
15 | CN1CCN(Cc2ccc(NC(=O)Nc3ccc(N(C)c4ccnc(Nc5ccc(CS(C)(=O)=O)cc5)n4)cc3)cc2)CC1.Cl [GW827654] | 74% | 0% | 69% | 78% | 0% | 23% | 10% | 41% | 0% | 7% | 12% | 3% | 90% | 5% | 5% | 0% | 23% | 38% | 23% | 27%
16 | COc1cc(Nc2nccc(N3CCC(NS(=O)(=O)c4ccc(NC(C)=O)cc4)CC3)n2)cc(OC)c1OC [GSK1379825] | 11% | 56% | 0% | 77% | 0% | 0% | 40% | 16% | 0% | 4% | 0% | 29% | 27% | 0% | 14% | 35% | 19% | 26% | 0% | 0%
17 | COc1ccc(C)c(Nc2ccnc(Nc3ccc(-c4cnc[nH]4)cc3)n2)c1.Cl [GW784041] | 0% | 33% | 33% | 67% | 8% | 22% | 2% | 0% | 0% | 11% | 0% | 0% | 15% | 30% | 12% | 0% | 25% | 0% | 16% | 12%
18 | Cn1cc(-c2cnc(N)c3c(-c4ccc5c(c4)CCN5C(=O)Cc4ccccc4)csc23)cn1 [GSK2593074] | 0% | 0% | 1% | 0% | 9% | 0% | 8% | 0% | 7% | 0% | 41% | 16% | 19% | 9% | 0% | 0% | 0% | 0% | 6% | 0%
19 | Cc1cc(-c2c(-c3ccc(F)cc3)ncn2CCCN2CCOCC2)nc(N)n1 [SB-222517] | 0% | 0% | 0% | 0% | 26% | 16% | 4% | 0% | 10% | 12% | 11% | 25% | 15% | 28% | 0% | 0% | 27% | 0% | 0% | 0%
20 | CCNC(=O)/C=C/c1n[nH]c2cc(Sc3ccccc3C(=O)NC)ccc12 | 0% | 0% | 33% | 0% | 4% | 21% | 30% | 0% | 17% | 0% | 17% | 18% | 91.9% | 6% | 3% | 0% | 5% | 0% | 3% | 14%
21 | CC(C)c1nc(-c2ccc(F)c(NS(=O)(=O)c3c(F)cccc3F)c2)c(-c2ccnc(Nc3ccc(N4CCOCC4)nc3)n2)s1 [GSK1804250] | 0% | 46% | 9% | 78% | 1% | 0% | 4% | 59% | 12% | 15% | 0% | 0% | 99.8% | 8% | 7% | 21% | 39% | 0% | 93.6% | 99.4%
